Results from published antibiotic growth screens (doi:10.1016/j.cell.2020.01.021).
In all, about 2,300 compounds were measured (“relative growth”: median about 1, lowest 2% from about 0.046 on). Not all results are given here.

system: E. coli BW25113; assay: relative growth (fraction of control); higher = less inhibition; conditions: 50 µM

SMILES	relative growth
C=C1C2CCC3(C)C(c4ccoc4)OC(=O)CC13OC1CC(O)C(C)(C)C(CC(=O)OC)C12C (stereo not drawn) [3alpha-HYDROXY-3-DEOXYANGOLENSIC ACID METHYL ESTER]	1.03
OCC(O)C(O)CO (stereo not drawn)	0.882
Cl.NC(=O)CCC(N)C(=O)O (stereo not drawn)	1.03
CCN(CCCc1ccccc1)CCCc1ccccc1.O=C(O)CC(O)(CC(=O)O)C(=O)O	0.881
CN(C)CC(c1ccc(O)cc1)C1(O)CCCCC1.O=C(O)CCC(=O)O (stereo not drawn)	1.14
CC1=C(C(=O)O)N2C(=O)C(NC(=O)C(N)c3ccccc3)C2SC1 (stereo not drawn)	1.03
O=C(O)C=CC(=O)O.OCCOCCN1CCN(C2=Nc3ccccc3Sc3ccccc32)CC1	0.3
CC1CC2C3CCC4=CC(=O)C=CC4(C)C3(F)C(O)CC2(C)C1(O)C(=O)CO (stereo not drawn)	0.933
C1CCC(C(CC2CCCCN2)C2CCCCC2)CC1.O=C(O)C=CC(=O)O (stereo not drawn)	0.52
CCN1CCCC1CNC(=O)c1cc(S(N)(=O)=O)ccc1OC (stereo not drawn)	1.04
CC12CCC(CC1)C(C)(C)O2	1.06
Cc1ccccc1C(OCCN(C)C)c1ccccc1.O=C(O)CC(O)(CC(=O)O)C(=O)O (stereo not drawn)	1.01
COCCCCC(=NOCCN)c1ccc(C(F)(F)F)cc1.O=C(O)C=CC(=O)O	0.949
Nc1nc(N)nc(-c2cc(Cl)ccc2Cl)n1.O=C(O)C=CC(=O)O	1.04
CC(N)C(O)c1cccc(O)c1.O=C(O)C(O)C(O)C(=O)O (stereo not drawn)	0.957
Cc1ccc(S(=O)(=O)O)cc1.NC1CCN(c2nc3c(cc2F)c(=O)c(C(=O)O)cn3-c2ccc(F)cc2F)C1.O (stereo not drawn)	0.0925
C=CC1=C(C)c2cc3[nH]c(cc4nc(cc5[nH]c(cc1n2)c(C)c5CCC(=O)O)C(CCC(=O)O)=C4C)c(C)c3C=C	2.63
CNC(C)C1CCC(N)C(OC2C(N)CC(N)C(OC3OCC(C)(O)C(NC)C3O)C2O)O1.O=S(=O)(O)O (stereo not drawn)	0.786
Cc1cc(C=Cc2ccc3cc(N(C)C)ccc3[n+]2C)c(C)n1-c1ccccc1.O=C([O-])c1cc2ccccc2c(Cc2c(O)c(C(=O)O)cc3ccccc23)c1O	0.996
CC(C)Cc1ccc(C(C)C(=O)O)cc1 (stereo not drawn)	0.933
CCN(CC)C(=O)N1CCN(C)CC1.O=C(O)CC(O)(CC(=O)O)C(=O)O	1.1
O=C(O)c1cc2ccccc2c(Cc2c(O)c(C(=O)O)cc3ccccc23)c1O.OCCOCCN1CCN(C(c2ccccc2)c2ccc(Cl)cc2)CC1	1.17
CC(CN(C)C)CN1c2ccccc2CCc2ccccc21.O=C(O)C=CC(=O)O (stereo not drawn)	1.01
CCCCCCCCCCCCCCCC(=O)NCCO	1.06

SMILES	relative growth
COC1C(C(=O)O)OC(C)C(O)C1O.COC1OC(C(=O)O)C(O)C(O)C1O (stereo not drawn) [ALGINIC ACID [Mol Wt ~200,000; monomers shown]]	0.862
CN1CCC(=C2c3ccccc3CC(=O)c3sccc32)CC1.O=C(O)C=CC(=O)O	1.03
C=CC1CN2CCC1CC2C(O)c1ccnc2ccc(OC)cc12.O=C(O)C(O)C(O)C(O)C(O)CO (stereo not drawn)	0.949
CC(=O)c1ccc2c(c1)N(CCCN(C)C)c1ccccc1S2.O=C(O)C=CC(=O)O	0.983
CC1OC(OC2C(O)CC(OC3C(O)CC(OC4CCC5(C)C(CCC6C5CC(O)C5(C)C(C7=CC(=O)OC7)CCC65O)C4)OC3C)OC2C)CC(O)C1O (stereo not drawn)	1.13
Cl.Cl.O=C(O)COCCN1CCN(C(c2ccccc2)c2ccc(Cl)cc2)CC1 (stereo not drawn)	0.982
C[N+](C)(C)CC(O)CC(=O)[O-] (stereo not drawn)	0.989
CCOC(=O)C1=C(COCCN)NC(C)=C(C(=O)OC)C1c1ccccc1Cl.O=S(=O)(O)c1ccccc1 (stereo not drawn)	0.929
COCCc1ccc(OCC(O)CNC(C)C)cc1.O=C(O)C(O)C(O)C(=O)O (stereo not drawn)	1.17
COC1C(O)C(O)C(O)C(O)C1O (stereo not drawn)	0.97
COc1cccc2c1C(=O)c1c(O)c3c(c(O)c1C2=O)CC(O)(C(=O)CO)CC3OC1CC(N)C(O)C(C)O1 (stereo not drawn)	1.02
Cn1c(=O)c2[nH]cnc2n(C)c1=O	1.07
CN1CCC(=C2c3ccccc3Sc3ccccc32)CC1.O=C(O)C=CC(=O)O	0.967
CC[N+](CC)(CC(=O)Nc1c(C)cccc1C)Cc1ccccc1.O=C([O-])c1ccccc1	1.01
O=c1[nH]cc(F)c(=O)[nH]1	0.475
COc1ccc(CC2c3cc(OC)c(OC)cc3CC[N+]2(C)CCC(=O)OCCCCCOC(=O)CC[N+]2(C)CCc3cc(OC)c(OC)cc3C2Cc2ccc(OC)c(OC)c2)cc1OC.O=S(=O)([O-])c1ccccc1.O=S(=O)([O-])c1ccccc1 (stereo not drawn)	0.995
CCN(CC)CCOc1ccc(C(=C(Cl)c2ccccc2)c2ccccc2)cc1.O=C(O)CC(O)(CC(=O)O)C(=O)O	0.86
CCOC(=O)Nc1ccc(NCc2ccc(F)cc2)nc1N.O=C(O)C=CC(=O)O	0.989
Cc1cc2nc3c(=O)[nH]c(=O)nc-3n(CC(O)C(O)C(O)COP(=O)([O-])O)c2cc1C.[Na+] (stereo not drawn)	0.981
CCC(C)C1OC2(CCC1C)CC1CC(CC=C(C)C(OC3CC(OC)C(OC4CC(OC)C(O)C(C)O4)C(C)O3)C(C)C=CC=C3COC4C(O)C(C)=CC(C(=O)O1)C34O)O2 (stereo not drawn)	0.874
CN(C)CCOC(c1ccccc1)c1ccccc1.Cn1c(=O)c2[nH]c(Cl)nc2n(C)c1=O	0.0491
Cn1c(=O)cc(N2CCCC(N)C2)n(Cc2ccccc2C#N)c1=O.O=C(O)c1ccccc1 (stereo not drawn)	1.05
O.OCC(O)C(O)C(OC1OC(CO)C(O)C(O)C1O)C(O)CO (stereo not drawn)	0.993
CC12CCC3c4ccc(O)cc4CCC3C1CC(O)C2O (stereo not drawn)	1.07

SMILES	relative growth
CC(CN(C)C)CN1c2ccccc2Sc2ccccc21.O=C(O)C(O)C(O)C(=O)O (stereo not drawn)	0.971
CC(=O)NCC(=O)O.CC(=O)NCC(=O)O.N=C(N)c1ccc(N=NNc2ccc(C(=N)N)cc2)cc1	1.01
CCOCC(O)COc1ccc(NC(=O)CC[S+](C)C)cc1.Cc1ccc(S(=O)(=O)[O-])cc1 (stereo not drawn)	1.09
O=C(O)CC(O)(CC(=O)O)C(=O)O	1.02
CN(CCOc1ccc(CC2SC(=O)NC2=O)cc1)c1ccccn1.O=C(O)C=CC(=O)O (stereo not drawn)	0.921
CC(C)C(=O)Oc1ccc(CO)cc1C(CCN(C(C)C)C(C)C)c1ccccc1.O=C(O)C=CC(=O)O (stereo not drawn)	0.804
C[n+]1cc2c3c(ccc2c2ccc4cc5c(cc4c21)OCO5)OCO3.[Cl-]	0.639
CC(CCC(=O)O)C1CCC2C3C(O)CC4CC(O)CCC4(C)C3CCC12C (stereo not drawn)	0.976
CCOCCn1c(N2CCCN(C)CC2)nc2ccccc21.O=C(O)C=CC(=O)O.O=C(O)C=CC(=O)O	1.11
NCC1OC(OC2C(N)CC(N)C(OC3OC(CO)C(O)C(N)C3O)C2O)C(O)C(O)C1O.O=S(=O)(O)O (stereo not drawn)	0.935
CC(C)(C)NCC(O)COc1nsnc1N1CCOCC1.O=C(O)C=CC(=O)O (stereo not drawn)	0.974
CCCc1nn(C)c2c(=O)[nH]c(-c3cc(S(=O)(=O)N4CCN(C)CC4)ccc3OCC)nc12.O=C(O)CC(O)(CC(=O)O)C(=O)O	0.963
C[N+](C)(CCOc1ccccc1)Cc1ccccc1.O=C([O-])c1cc2ccccc2cc1O	0.93
COc1cccc2c1C(=O)c1c(O)c3c(c(O)c1C2=O)CC(O)(C(=O)CO)CC3OC1CC(N)C(O)C(C)O1.Cl (stereo not drawn)	1.02
CC12CCC3C(=CCc4cc(O)ccc43)C1CCC2=O (stereo not drawn)	0.988
CCC1OC(=O)C(C)C(OC2CC(C)(OC)C(O)C(C)O2)C(C)C(OC2OC(C)CC(N(C)C)C2O)C(C)(O)CC(C)C(=O)C(C)C(O)C1(C)O.CCCCCCCCCCCCCCCCCC(=O)O (stereo not drawn)	0.665
NCCCC(N)C(=O)O.NCCCC(N)C(=O)O.O=C(O)CCC(=O)C(=O)O	1.09
C=CC1CN2CCC1CC2C(O)c1ccnc2ccc(OC)cc12 (stereo not drawn)	1.02
Cc1ccsc1C=CC1=NCCCN1C.O=C(O)CC(O)(CC(=O)O)C(=O)O	0.986
CN(C)C1C(O)=C(C(N)=O)C(=O)C2(O)C(O)=C3C(=O)c4c(O)cccc4C(C)(O)C3CC12.Cl (stereo not drawn)	0.0522
CN1CCN(C2=Nc3ccccc3Oc3ccc(Cl)cc32)CC1.O=C(O)CCC(=O)O	1.08
C#CCCCCCCCCCCCC(O)CC(O)COC(C)=O.C=CCCCCCCCCCCCC(O)CC(O)COC(C)=O (stereo not drawn)	1.03
CCN(CC)CCOCCOC(=O)C1(c2ccccc2)CCCC1.O=C(O)CC(O)(CC(=O)O)C(=O)O	1.08
CN(C)CCC(c1ccc(Cl)cc1)c1ccccn1.O=C(O)C=CC(=O)O (stereo not drawn)	0.967

SMILES	relative growth
CCCCCCc1ccc(O)cc1O.Nc1c2ccccc2nc2ccccc12	0.591
Cl.N[C@H](Cc1ccccc1)C(=O)O	1
O=C(O)C(O)C(O)C(=O)O.OCc1cccnc1 (stereo not drawn)	1.06
CNCC(O)C(O)C(O)C(O)CO.Cc1c(Nc2ncccc2C(=O)O)cccc1C(F)(F)F	1.04
CCCCCNC(=N)NN=Cc1c[nH]c2ccc(OC)cc12.O=C(O)C=CC(=O)O	0.879
CCN(CC)CCOCCOC(=O)C(CC)(CC)c1ccccc1.O=C(O)CC(O)(CC(=O)O)C(=O)O	1.1
CN1CCCN=C1C=Cc1cccs1.O=C(O)c1cc2ccccc2c(Cc2c(O)c(C(=O)O)cc3ccccc23)c1O	1.13
CCC1OC(=O)CC(O)C(C)C(OC2OC(C)C(OC3CC(C)(O)C(O)C(C)O3)C(N(C)C)C2O)C(CC=O)CC(C)C(=O)C=CC(C)=CC1COC1OC(C)C(O)C(OC)C1OC.O=C(O)C(O)C(O)C(=O)O (stereo not drawn)	1.09
CC(=O)OC1CC2(C)C(CC(O)C3C4(C)CCC(O)C(C)C4CCC32C)C1=C(CCC=C(C)C)C(=O)O (stereo not drawn)	1.12
NNC(=O)c1ccncc1.Nc1ccc(C(=O)O)c(O)c1	0.943
O=C(O)CCC(=O)O.O=C(OC1CN2CCC1CC2)N1CCc2ccccc2C1c1ccccc1 (stereo not drawn)	1.02
CCC(=O)OC1C(OC2C(C)C(OC3CC(C)(OC)C(O)C(C)O3)C(C)C(=O)OC(CC)C(C)(O)C(O)C(C)C(=O)C(C)CC2(C)O)OC(C)CC1N(C)C.CCCCCCCCCCCCOS(=O)(=O)O (stereo not drawn)	0.953
Oc1ccc(Cl)c2cccnc12	0.421
CN1CCc2nc(C(=O)NC3CC(C(=O)N(C)C)CCC3NC(=O)C(=O)Nc3ccc(Cl)cn3)sc2C1.Cc1ccc(S(=O)(=O)O)cc1.O (stereo not drawn)	1.01
CC(=O)c1ccc2c(c1)N(CCCN1CCN(CCO)CC1)c1ccccc1S2.O=C(O)C=CC(=O)O	1.17
CC(=O)OCC(=O)C1(O)C(C)CC2C3CCC4=CC(=O)C=CC4(C)C3(F)C(O)CC21C (stereo not drawn)	0.913
OCC(O)C(O)C(OC1OC(CO)C(O)C(O)C1O)C(O)CO (stereo not drawn)	0.991
CC1CC2C3CCC4=CC(=O)C=CC4(C)C3(F)C(O)CC2(C)C1(O)C(=O)COP(=O)([O-])[O-].[Na+].[Na+] (stereo not drawn)	1.1
CN1C(C)(C)CCCC1(C)C.O=C(O)C(O)C(O)C(=O)O	0.993
CN(C)CCN(Cc1ccccc1)c1ccccn1.O=C(O)CC(O)(CC(=O)O)C(=O)O	0.763
CCC(=C(c1ccccc1)c1ccc(OCCN(C)C)cc1)c1ccccc1.O=C(O)CC(O)(CC(=O)O)C(=O)O	0.642
